What all share (assay): DAPPL (digital affinity profiling via proximity ligation, sequencing); 10 mM Tris-HCl pH 7.5, 50 mM NaCl, 1 mM DTT, 4% glycerol, room temperature, 30 min; GST-TFs on glutathione beads, 16-mer random dsDNA library, 0.1% formaldehyde crosslink after washing; high values mean tight binding
Conditions in all cases: protein: recombinant; tags: N-terminal GST; dsDNA, one strand shown

One experiment concerns the target T1, FLI1 (Homo sapiens, UniProt Q01543 1-452).
T1 sequence: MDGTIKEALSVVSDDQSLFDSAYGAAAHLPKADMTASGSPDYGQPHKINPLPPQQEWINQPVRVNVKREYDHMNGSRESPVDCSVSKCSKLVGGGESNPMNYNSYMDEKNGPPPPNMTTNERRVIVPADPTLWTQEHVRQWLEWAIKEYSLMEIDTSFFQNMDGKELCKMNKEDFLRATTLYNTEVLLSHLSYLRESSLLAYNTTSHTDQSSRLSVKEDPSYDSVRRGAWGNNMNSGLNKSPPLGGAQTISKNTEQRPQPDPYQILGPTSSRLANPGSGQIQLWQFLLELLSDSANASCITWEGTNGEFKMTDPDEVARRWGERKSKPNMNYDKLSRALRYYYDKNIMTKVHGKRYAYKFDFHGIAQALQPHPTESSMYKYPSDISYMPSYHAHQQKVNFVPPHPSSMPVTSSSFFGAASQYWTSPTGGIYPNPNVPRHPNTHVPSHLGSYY
Summed up:
(§1)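 Yeast served to express human transcription factors as GST fusions, which were then captured on glutathione beads and labelled with DNA barcodes. Pooled with a tag-only sample, they were incubated with 200 nmole of a 16-mer random double-stranded DNA library for 30 min at room temperature in Tris/NaCl/DTT/glycerol buffer, washed, crosslinked with 0.1% formaldehyde, ligated by proximity, amplified by PCR and sequenced. Dividing each hexamer's read frequency for a factor by its frequency for the tag-only sample gives the binding signal.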

The next experiment deals with T2, ELK1 (Homo sapiens, UniProt P19419 1-428).
T2 sequence: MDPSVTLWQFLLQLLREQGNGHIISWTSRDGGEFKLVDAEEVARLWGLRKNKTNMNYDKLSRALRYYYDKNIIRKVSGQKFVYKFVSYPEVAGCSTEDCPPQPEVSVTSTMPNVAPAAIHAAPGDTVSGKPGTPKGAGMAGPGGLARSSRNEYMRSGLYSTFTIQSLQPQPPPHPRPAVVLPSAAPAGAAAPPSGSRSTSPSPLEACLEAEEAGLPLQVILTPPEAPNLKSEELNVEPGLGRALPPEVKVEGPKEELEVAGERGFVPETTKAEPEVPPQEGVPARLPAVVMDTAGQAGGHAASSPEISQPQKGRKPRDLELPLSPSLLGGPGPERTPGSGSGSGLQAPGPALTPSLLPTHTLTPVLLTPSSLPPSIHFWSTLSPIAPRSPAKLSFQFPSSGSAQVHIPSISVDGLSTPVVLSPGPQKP
The procedure, abridged: as §1

A further experiment addresses T3, GABPA (Homo sapiens, UniProt Q06546 1-454).
T3 sequence: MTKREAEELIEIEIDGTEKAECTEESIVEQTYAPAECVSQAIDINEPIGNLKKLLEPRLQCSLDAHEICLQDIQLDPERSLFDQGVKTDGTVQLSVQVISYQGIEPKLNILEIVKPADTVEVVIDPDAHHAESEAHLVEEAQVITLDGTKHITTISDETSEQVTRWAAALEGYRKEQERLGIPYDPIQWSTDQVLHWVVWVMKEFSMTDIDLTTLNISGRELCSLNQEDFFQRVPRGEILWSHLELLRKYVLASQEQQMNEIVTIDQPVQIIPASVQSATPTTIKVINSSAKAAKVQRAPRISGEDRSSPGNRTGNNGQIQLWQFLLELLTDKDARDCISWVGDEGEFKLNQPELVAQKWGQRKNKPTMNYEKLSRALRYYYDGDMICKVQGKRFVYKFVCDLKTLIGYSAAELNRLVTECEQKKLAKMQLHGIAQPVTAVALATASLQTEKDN
Summed up:
as §1

Another experiment addresses T4, ERG (Homo sapiens, UniProt P11308 1-479).
T4 sequence: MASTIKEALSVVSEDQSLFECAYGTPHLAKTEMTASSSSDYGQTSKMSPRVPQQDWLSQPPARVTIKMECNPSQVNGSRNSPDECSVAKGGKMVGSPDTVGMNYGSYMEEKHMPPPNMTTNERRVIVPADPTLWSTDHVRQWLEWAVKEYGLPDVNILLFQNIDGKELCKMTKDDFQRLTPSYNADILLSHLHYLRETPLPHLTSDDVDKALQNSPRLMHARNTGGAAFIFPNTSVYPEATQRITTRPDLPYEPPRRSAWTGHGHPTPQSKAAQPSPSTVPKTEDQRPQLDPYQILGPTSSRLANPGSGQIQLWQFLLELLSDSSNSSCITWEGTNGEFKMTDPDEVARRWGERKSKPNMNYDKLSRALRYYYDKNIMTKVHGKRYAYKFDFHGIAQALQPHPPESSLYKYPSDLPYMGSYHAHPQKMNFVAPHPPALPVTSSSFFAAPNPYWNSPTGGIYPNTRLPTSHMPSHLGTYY
Summed up: as §1

The target in another experiment is ELF1 (Homo sapiens, UniProt P32519 1-619). The procedure, abridged: as §1
Chain of ELF1 (P32519 whole entry): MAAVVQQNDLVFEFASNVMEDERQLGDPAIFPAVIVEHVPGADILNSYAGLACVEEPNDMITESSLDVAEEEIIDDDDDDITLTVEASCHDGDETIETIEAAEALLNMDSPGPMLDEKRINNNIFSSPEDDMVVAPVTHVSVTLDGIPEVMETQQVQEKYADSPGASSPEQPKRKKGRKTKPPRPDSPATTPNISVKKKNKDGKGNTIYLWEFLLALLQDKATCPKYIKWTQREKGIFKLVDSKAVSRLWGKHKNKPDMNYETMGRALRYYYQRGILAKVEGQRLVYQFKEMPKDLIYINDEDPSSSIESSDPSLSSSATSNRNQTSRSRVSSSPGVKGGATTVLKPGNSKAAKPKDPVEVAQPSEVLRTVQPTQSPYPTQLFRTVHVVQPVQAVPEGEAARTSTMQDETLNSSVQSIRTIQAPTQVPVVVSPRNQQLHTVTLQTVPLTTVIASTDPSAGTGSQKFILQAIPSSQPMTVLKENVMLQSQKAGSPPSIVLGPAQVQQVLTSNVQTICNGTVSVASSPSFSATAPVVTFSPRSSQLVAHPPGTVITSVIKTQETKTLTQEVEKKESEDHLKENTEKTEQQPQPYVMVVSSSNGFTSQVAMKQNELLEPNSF
The next experiment addresses T5, EHF (Homo sapiens, UniProt Q9NZC4 1-300).
T5 sequence: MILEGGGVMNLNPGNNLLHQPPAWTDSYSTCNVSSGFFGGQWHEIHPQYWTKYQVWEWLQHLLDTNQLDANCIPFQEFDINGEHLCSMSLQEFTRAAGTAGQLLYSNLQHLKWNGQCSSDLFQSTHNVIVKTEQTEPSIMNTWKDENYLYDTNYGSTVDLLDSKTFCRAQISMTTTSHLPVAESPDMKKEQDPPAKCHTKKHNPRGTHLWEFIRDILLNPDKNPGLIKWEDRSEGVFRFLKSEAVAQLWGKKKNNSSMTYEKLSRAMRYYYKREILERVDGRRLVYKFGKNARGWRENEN
The procedure, abridged: as §1

The target in a further experiment is SPI1 (Homo sapiens, UniProt P17947 1-270). Summed up: as §1
The target of another experiment is SPIB (Homo sapiens, UniProt Q01892 1-262). Summed up: as §1
Chain of SPIB (Q01892 whole entry): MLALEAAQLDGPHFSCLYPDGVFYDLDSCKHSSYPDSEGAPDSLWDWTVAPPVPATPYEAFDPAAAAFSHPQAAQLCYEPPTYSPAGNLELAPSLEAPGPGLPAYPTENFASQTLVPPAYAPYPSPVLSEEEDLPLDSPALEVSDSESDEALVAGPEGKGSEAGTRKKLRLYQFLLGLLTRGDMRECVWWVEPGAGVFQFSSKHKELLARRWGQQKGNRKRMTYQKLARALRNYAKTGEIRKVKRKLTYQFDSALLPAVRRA
The target in another experiment is T6, ELK3 (Homo sapiens, UniProt P41970 1-407).
T6 sequence: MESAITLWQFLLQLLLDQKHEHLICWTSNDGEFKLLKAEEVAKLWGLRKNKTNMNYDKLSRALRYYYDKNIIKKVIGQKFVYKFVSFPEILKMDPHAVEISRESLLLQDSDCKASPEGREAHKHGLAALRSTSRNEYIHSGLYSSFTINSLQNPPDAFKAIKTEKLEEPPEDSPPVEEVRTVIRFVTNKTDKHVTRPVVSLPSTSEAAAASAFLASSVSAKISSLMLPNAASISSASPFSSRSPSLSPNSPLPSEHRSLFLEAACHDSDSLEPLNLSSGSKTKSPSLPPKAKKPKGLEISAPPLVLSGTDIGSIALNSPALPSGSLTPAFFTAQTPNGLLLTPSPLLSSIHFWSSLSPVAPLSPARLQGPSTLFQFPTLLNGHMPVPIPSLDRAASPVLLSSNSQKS
The procedure, abridged:
as §1

Data on eight sequences can be found in PMC7862700, “An all-to-all approach to the identification of sequence-specific readers for epigenetic DNA modifications on cytosine”.

In the case of CTTCAA, the binding signal is 1.44 fold enrichment (6-mer frequency, TF over GST control) with FLI1; 1.35 fold enrichment (6-mer frequency, TF over GST control) with ELK1; 1.35 fold enrichment (6-mer frequency, TF over GST control) with GABPA; 1.28 fold enrichment (6-mer frequency, TF over GST control) with ERG; 1.4 fold enrichment (6-mer frequency, TF over GST control) with ELF1; 1.26 fold enrichment (6-mer frequency, TF over GST control) with EHF. Besides, the binding signal with SPI1 is 1.27 fold enrichment (6-mer frequency, TF over GST control); with SPIB, 1.4 fold enrichment (6-mer frequency, TF over GST control); with ELK3, 1.13 fold enrichment (6-mer frequency, TF over GST control).
With ACCTCT, the binding signal with FLI1 was 1.32 fold enrichment (6-mer frequency, TF over GST control); in the experiment with ELK1, 1.37 fold enrichment (6-mer frequency, TF over GST control); with GABPA, 1.41 fold enrichment (6-mer frequency, TF over GST control); with ERG, 1.41 fold enrichment (6-mer frequency, TF over GST control); in the experiment with ELF1, 1.47 fold enrichment (6-mer frequency, TF over GST control); in the experiment with EHF, 1.37 fold enrichment (6-mer frequency, TF over GST control). Further, the binding signal with SPI1 is 1.29 fold enrichment (6-mer frequency, TF over GST control); in the experiment with SPIB, 1.24 fold enrichment (6-mer frequency, TF over GST control); with ELK3, 1.36 fold enrichment (6-mer frequency, TF over GST control).
Consider TTACGG, for which the binding signal in the experiment with FLI1 was 1.3 fold enrichment (6-mer frequency, TF over GST control); in the experiment with ELK1, 1.23 fold enrichment (6-mer frequency, TF over GST control); in the experiment with GABPA, 1.22 fold enrichment (6-mer frequency, TF over GST control); in the experiment with ERG, 1.31 fold enrichment (6-mer frequency, TF over GST control); with ELF1, 1.26 fold enrichment (6-mer frequency, TF over GST control); with EHF it was 1.31 fold enrichment (6-mer frequency, TF over GST control). In addition, the binding signal was 1.37 fold enrichment (6-mer frequency, TF over GST control) in the experiment with SPI1; 1.38 fold enrichment (6-mer frequency, TF over GST control) with SPIB; 1.48 fold enrichment (6-mer frequency, TF over GST control) in the experiment with ELK3.
Regarding ATCAAC, the binding signal was 1.12 fold enrichment (6-mer frequency, TF over GST control) with FLI1; 1.19 fold enrichment (6-mer frequency, TF over GST control) with ELK1; 1.19 fold enrichment (6-mer frequency, TF over GST control) in the experiment with GABPA; 1.07 fold enrichment (6-mer frequency, TF over GST control) with ERG; 1.13 fold enrichment (6-mer frequency, TF over GST control) with ELF1; 1.12 fold enrichment (6-mer frequency, TF over GST control) in the experiment with EHF. Further, the binding signal with SPI1 was 1.08 fold enrichment (6-mer frequency, TF over GST control); with SPIB it was 1.1 fold enrichment (6-mer frequency, TF over GST control); in the experiment with ELK3, 1.21 fold enrichment (6-mer frequency, TF over GST control).
Take TCTGGC: the binding signal in the experiment with FLI1 is 1.36 fold enrichment (6-mer frequency, TF over GST control); with ELK1, 1.26 fold enrichment (6-mer frequency, TF over GST control); with GABPA, 1.29 fold enrichment (6-mer frequency, TF over GST control); with ERG, 1.27 fold enrichment (6-mer frequency, TF over GST control); in the experiment with ELF1, 1.14 fold enrichment (6-mer frequency, TF over GST control); with EHF it was 1.22 fold enrichment (6-mer frequency, TF over GST control). Further, the binding signal with SPI1 is 1.25 fold enrichment (6-mer frequency, TF over GST control); with SPIB, 1.09 fold enrichment (6-mer frequency, TF over GST control); with ELK3, 1.18 fold enrichment (6-mer frequency, TF over GST control).
As to GCTACT, the binding signal with FLI1 was 1.37 fold enrichment (6-mer frequency, TF over GST control); with ELK1, 1.25 fold enrichment (6-mer frequency, TF over GST control); in the experiment with GABPA, 1.32 fold enrichment (6-mer frequency, TF over GST control); in the experiment with ERG it was 1.38 fold enrichment (6-mer frequency, TF over GST control); with ELF1, 1.35 fold enrichment (6-mer frequency, TF over GST control); with EHF, 1.33 fold enrichment (6-mer frequency, TF over GST control). Also, the binding signal with SPI1 was 1.27 fold enrichment (6-mer frequency, TF over GST control); with SPIB, 1.23 fold enrichment (6-mer frequency, TF over GST control); with ELK3, 1.29 fold enrichment (6-mer frequency, TF over GST control).
Take ACTAAA: the binding signal is 1.26 fold enrichment (6-mer frequency, TF over GST control) in the experiment with FLI1; 1.22 fold enrichment (6-mer frequency, TF over GST control) in the experiment with ELK1; 1.34 fold enrichment (6-mer frequency, TF over GST control) in the experiment with GABPA; 1.3 fold enrichment (6-mer frequency, TF over GST control) in the experiment with ERG; 1.32 fold enrichment (6-mer frequency, TF over GST control) with ELF1; 1.21 fold enrichment (6-mer frequency, TF over GST control) in the experiment with EHF. Besides, the binding signal is 1.32 fold enrichment (6-mer frequency, TF over GST control) with SPI1; 1.28 fold enrichment (6-mer frequency, TF over GST control) in the experiment with SPIB; 1.34 fold enrichment (6-mer frequency, TF over GST control) with ELK3.
Turning to TCTCGT, the binding signal in the experiment with FLI1 is 1.34 fold enrichment (6-mer frequency, TF over GST control); with ELK1, 1.11 fold enrichment (6-mer frequency, TF over GST control); with GABPA, 1.15 fold enrichment (6-mer frequency, TF over GST control); in the experiment with ERG, 1.11 fold enrichment (6-mer frequency, TF over GST control); with ELF1, 1.24 fold enrichment (6-mer frequency, TF over GST control); with EHF, 1.22 fold enrichment (6-mer frequency, TF over GST control). In addition, the binding signal with SPI1 was 1.24 fold enrichment (6-mer frequency, TF over GST control); with SPIB, 1.3 fold enrichment (6-mer frequency, TF over GST control); with ELK3, 1.19 fold enrichment (6-mer frequency, TF over GST control).
